The structures appear in SMILES notation. Values joined by “and” are separate entries in the source; they are usually repeats but may differ in a detail not shown here. Equal values may be shown once. Where a structure was tested more than once in an assay, its records may differ in their call. Active and inactive are the calls of the source. A call without a number means that no potency is given here. Calls follow the shape of the dose curve; as a rule, active = well fitted activation curve with a large enough effect in the repeat runs; inconclusive = weak or mixed curves; inactive = flat fitted curve, though single readings scatter.
Potency is read from the fitted curve at half-maximal effect.

The experiment can be described thus: A CellTox Green Cytotoxicity Assay to monitor cytotoxicity in HepG2 cells - 0 hour (AID 1224882). Also: nearly all actives have a fitted effect of over 35% in size. The following applies: CellTox Green fluorescence; series mostly up to 76.8 µM. The source says: National Center for Advancing Translational Sciences [NCATS]
NIH Chemical Genomics Center [NCGC]
U.S. Environmental Protection Agency [EPA]
National Institutes of Environmental Health Sciences [NIEHS]
National Toxicology Program [NTP]
Cell-based models are critical for drug discovery. Determining the natural cytotoxic effects resulting from test compounds is an essential research activity. A CellTox Green Cytotoxicity Assay to monitor cytotoxicity in real time of continues cell culture during 40 hours of the compound treatment was used to screen Tox21 10K library compounds in HepG2 cells. CellTox Green Cytotoxicity Assay is a nonlytic, homogeneous, biofluorescent method to measure cytotoxicity in cell culture after experimental manipulation. The assay system uses a proprietary asymmetric cyanine dye that is excluded from viable cells but preferentially stains the dead cell's DNA. […] Viable cells produce no appreciable increases in fluorescence. Therefore, the fluorescence signal produced by the binding interaction with dead cell DNA is proportional to cytotoxicity.
The mixture of HepG2 cell suspension and reagents were dispensed at 600cells/6 ul/well in 1536-well tissue culture treated black solid bottom plates using a Multidrop dispenser. After the assay plates were incubated at a 37 C/5% CO2 incubator for 5 hours, 23 nL of compounds dissolved in DMSO, positive and negative controls was transferred to the assay plate by a pintool work station. The plates were incubated at 37 C for 40 hours. The fluorescence intensity were measured at 0h, 8h, 16h, 24h, 32h and 40h time points using ViewLux plate reader during compound treatment.
Take `CCCCCCC(O)CCCCCCCCCCC(=O)O` (stereo not given): the Potency result is “inactive”.
The entry for `Cc1c(O)cccc1C(=O)N[C@@H](CSc1ccccc1)[C@H](O)CN1C[C@H]2CCCC[C@H]2C[C@H]1C(=O)NC(C)(C)C` is “inactive”.
`CN1C(=O)c2ccc([N+](=O)[O-])cc2C1=O`: the Potency entry is “inactive”.
The entry for `COC(c1ccccc1)(c1ccccc1)[C@H](Oc1nc(C)cc(C)n1)C(=O)O` is “inactive”.
In the case of `CC1=C(C=O)C(C)(C)CC=C1` it was “inactive”; in that of `CC(C)(c1ccccc1)c1ccc(Nc2ccc(C(C)(C)c3ccccc3)cc2)cc1`, “inactive”.
In the case of `OCCOCCN1CCN(C(c2ccccc2)c2ccc(Cl)cc2)CC1` (stereo not given), the Potency entry was “inactive”.
`NC(N)=NC(=O)Cc1c(Cl)cccc1Cl`: the Potency result was “inactive”.
`Cc1ccc(S(=O)(=O)Oc2ccc(N=Nc3ccc(-c4ccc(N=Nc5c(O)ccc6cc(S(=O)(=O)O)cc(S(=O)(=O)O)c56)c(C)c4)cc3C)cc2)cc1`: the Potency result was “inactive”.
In the case of `COC(=O)/C=C/c1ccccc1` it was “inactive”.
The entry for `C#CC(C)(CC)OC(=O)c1ccccc1C(=O)O` (stereo not given) is “inactive”.
In the case of `CC1COC(=O)O1` (stereo not given) it was “inactive and 43.6 µM (active)”; in that of `CC(=O)CC(C)=O`, “inactive”; in that of `CCCNC(C)C(=O)Nc1ccccc1C` (stereo not given), “inactive”.
Turning to `CC(=O)Nc1ccc(C(=O)CCl)cc1`, the Potency entry was “inactive”.
The entry for `CC(=O)CC(=O)Nc1ccc2[nH]c(=O)[nH]c2c1` is “inactive”; for `OCCN1CCNCC1` it is “inactive”.
For the compound `CC[C@H]1CN2CCc3cc(OC)c(OC)cc3[C@@H]2C[C@@H]1C[C@H]1NCCc2cc(OC)c(OC)cc21`, the Potency result is “inactive”.
With `CCN1CCCC1CNC(=O)c1cc(S(=O)(=O)CC)c(N)cc1OC` (stereo not given), the Potency entry was “inactive”.
The entry for `CCc1cc(C(C)(C)C)c(O)c(C(C)(C)C)c1` is “inactive”; for `BrC1CCC(Br)C(Br)CCC(Br)C(Br)CCC1Br` (stereo not given) it is “inactive”.
The entry for `CC(C)(C)c1cc(C(C)(C)C)c(O)c(C(C)(C)C)c1` is “inactive”; for `Cc1cccc([N+](=O)[O-])c1C(=O)O` it is “inactive”; for `CCCCN(CCO)CCCC` it is “inactive”.
The entry for `C=CC(=O)OCCCCCCCC` is “inactive”.
`NCCCCCC(=O)O`: the Potency entry was “inactive”.
In the case of `Nc1ccc2cc3ccccc3cc2c1` it was “inactive”; in that of `Cc1scc2c1N(C(=O)CN1CCN(C)CC1)c1ccccc1NC2=O`, “inactive”.
As for `CC(=O)OCC1=C(C(=O)O)N2C(=O)[C@@H](NC(=O)Cc3cccs3)[C@H]2SC1`, the Potency entry was “inactive”.
Turning to `O=C(OCc1ccccc1)c1ccc(O)cc1`, the Potency entry is “inactive”.
As to `COc1ccc(CCN2CCC(Nc3nc4ccccc4n3Cc3ccc(F)cc3)CC2)cc1`, the Potency entry is “inactive”.
Turning to `O=C1CC2(CCCC2)CC(=O)N1CCCCN1CCN(c2ncccn2)CC1`, the Potency entry was “inactive”.
Turning to `O`, the Potency result was “inactive”.
For the compound `CCN(CC)CCOc1ccc(/C(=C(\Cl)c2ccccc2)c2ccccc2)cc1`, the Potency entry is “inactive”.
Take `COc1ccc(Cc2cnc(N)nc2N)cc1OC`: the Potency result is “inactive”.
The entry for `Oc1c(Cl)cc(Cl)c(Cl)c1Cc1c(O)c(Cl)cc(Cl)c1Cl` is “inactive”.
The entry for `CC(C)CCOC(=O)c1ccc(N(C)C)cc1` is “inactive”; for `CCCN[C@H]1CCc2nc(N)sc2C1` it is “inactive”; for `COC(=O)c1cccc(C(=O)OC)c1` it is “inactive and 38.9 µM (active)”.
In the case of `Nc1cc(S(=O)(=O)O)cc2cc(S(=O)(=O)O)cc(O)c12` it was “inactive”.
